Source: PubChem BioAssay AID463173 (ICCB-Longwood Screening Facility, Harvard Medical School, 2010)
Hit rate of the full screen: of about 52,000 compounds, about 4,300 (8.3%) were called active. For the sample, actives were picked, then their nearest neighbours and some compounds at random. Unmarked numbers belong to inactive results. Rule as the data show it: active = survival mostly below about 52% (no sharp cut-off); inactive = mostly above about 56%.

Tested on: DeltatarO mutant
Test: growth inhibition of S. aureus wild type versus tarO mutant, primary screen, teichoic acid synthesis inhibitors, RN4220, OD600 (AID 463173)
Details: OD600, 18 h, stronger effect = lower value, screened at 18.75 µg/mL (by protocol)

Point of comparison: COc1ccccc1N1CCN(c2ncnc3c2cnn3C)CC1, survival 83%. Against it:
- O=C(O)Cn1ccc(=O)[nH]c1=O — higher, 96%
- CCOc1ccc(CCNC(=O)c2cc3c(=O)oc4ccc(C)cc4c3s2)cc1OCC — lower, 67%
- Cc1nc2nc(NCc3cccc(Br)c3)[nH]n2c(=O)c1Cc1ccccc1 — lower, 54%
- CCc1ccc(CNc2nc3nc(C)c(Cc4ccccc4)c(=O)n3[nH]2)cc1 — lower, 80%
- Cc1nc2nc(NCc3cccc(Cl)c3)[nH]n2c(=O)c1Cc1ccccc1 — lower, 78%
- Cc1nc2nc(NCc3ccccc3Cl)[nH]n2c(=O)c1Cc1ccccc1 — the same, 83%
- Nc1ccc(Oc2ccc(C(=O)O)c(C(=O)O)c2)cc1 — higher, 98%
- O=C(NCc1ccco1)C1C2C3CCC(C3)C12 (centres undefined) — lower, 77%
- CC(CC1C(C#N)=C(N)SC(N)=C1C#N)c1ccccc1 (centres undefined) — lower, 51%
- N#CC1=C(N)SC(N)=C(C#N)C1c1ccc(O)cc1 — lower, 82%
- O=C(c1ccc(F)cc1)N1CCC(c2nc3ccccc3s2)CC1 — lower, 76%
- CCCOc1ccccc1C(=O)N1CCC(c2nc3ccccc3s2)CC1 — lower, 63%
- CCOc1cccc(C(=O)N2CCC(c3nc4ccccc4s3)CC2)c1 — lower, 75%
- CC(C)Oc1ccc(C(=O)N2CCC(c3nc4ccccc4s3)CC2)cc1 — lower, 49%
- COc1cc(OC)cc(-n2nnc(-c3nc(-c4ccccc4Cl)no3)c2N)c1 — higher, 86%
- COc1ccccc1N1CCN(S(=O)(=O)c2ccc(-c3coc(C)n3)cc2)CC1 — lower, 71%
- O=C1CCCc2c1cc(C(=O)N1CCOCC1)c(=O)n2-c1ccccc1 — lower, 69%
- Cc1cccc(NC(=O)N2CCN(C(=O)c3nsc4ccccc34)CC2)c1C — higher, 88%
- O=C(Nc1ccccc1)N1CCN(C(=O)c2nsc3ccccc23)CC1 — higher, 88%
- CCc1ccc(NC(=O)N2CCN(C(=O)c3nsc4ccccc34)CC2)cc1 — higher, 87%
- Cc1cc(C)cc(NC(=O)N2CCN(C(=O)c3nsc4ccccc34)CC2)c1 — higher, 88%

In the case of Cc1nc2nc(NCc3ccc(Br)cc3)[nH]n2c(=O)c1Cc1ccccc1, the survival is reported as 39% (active).
In the case of Cc1nc2nc(NCc3ccc(Cl)cc3)[nH]n2c(=O)c1Cc1ccccc1, the survival is reported as 40% (active).
N#CC1=C(N)SC(N)=C(C#N)C1CCC1CCCCC1 was tested, and the survival was 2% (active).
CC(C)COc1ccc(C(=O)N2CCC(c3nc4ccccc4s3)CC2)cc1 was tested, and the survival was 17% (active).
For CCCOc1ccc(C(=O)N2CCC(c3nc4ccccc4s3)CC2)cc1, the survival was 36% (active).
With CCc1ccccc1NC(=O)N1CCN(C(=O)c2nsc3ccccc23)CC1 the survival was 17% (active).
Cc1ccc(NC(=O)N2CCN(C(=O)c3nsc4ccccc34)CC2)cc1C was tested, and the survival was -5% (active).
